Data: article PMC7862700, “An all-to-all approach to the identification of sequence-specific readers for epigenetic DNA modifications on cytosine”

Experiments:
Experiment in all cases: DAPPL (digital affinity profiling via proximity ligation, sequencing); 10 mM Tris-HCl pH 7.5, 50 mM NaCl, 1 mM DTT, 4% glycerol, room temperature, 30 min; GST-TFs on glutathione beads, 16-mer random dsDNA library, 0.1% formaldehyde crosslink after washing; high values mean tight binding
Settings in all cases: protein: recombinant; tags: N-terminal GST; dsDNA, one strand shown
ERF = target: T1, ERF (Homo sapiens, UniProt P50548 1-548)
T1 sequence: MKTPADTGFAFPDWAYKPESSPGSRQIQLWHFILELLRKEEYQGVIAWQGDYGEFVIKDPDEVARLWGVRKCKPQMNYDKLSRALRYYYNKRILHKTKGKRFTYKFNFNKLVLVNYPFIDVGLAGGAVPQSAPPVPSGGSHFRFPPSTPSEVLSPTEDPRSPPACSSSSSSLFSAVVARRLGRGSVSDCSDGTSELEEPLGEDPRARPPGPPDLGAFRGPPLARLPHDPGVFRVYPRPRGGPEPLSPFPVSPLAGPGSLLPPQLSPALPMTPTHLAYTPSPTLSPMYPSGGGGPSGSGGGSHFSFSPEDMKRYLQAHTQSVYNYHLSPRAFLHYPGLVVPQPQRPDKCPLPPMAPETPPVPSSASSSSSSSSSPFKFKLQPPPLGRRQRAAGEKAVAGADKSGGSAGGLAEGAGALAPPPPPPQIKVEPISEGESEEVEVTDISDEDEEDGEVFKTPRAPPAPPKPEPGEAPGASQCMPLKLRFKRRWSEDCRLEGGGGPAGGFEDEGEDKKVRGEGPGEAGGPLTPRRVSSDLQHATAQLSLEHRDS
In short: (§1)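 Human transcription factors were made in yeast as GST fusions, captured on glutathione beads and barcoded with DNA. With a tag-only sample included, the pool was incubated with 200 nmole of a random double-stranded 16-mer DNA library in Tris/NaCl/DTT/glycerol buffer at room temperature for 30 min, then crosslinked with 0.1% formaldehyde after washing, ligated by proximity, amplified and sequenced. For binding signal, each hexamer's read frequency for a factor is divided by its frequency for the tag-only sample.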

ETV3L = target: T2, ETV3L (Homo sapiens, UniProt Q6ZN32 1-361)
T2 sequence: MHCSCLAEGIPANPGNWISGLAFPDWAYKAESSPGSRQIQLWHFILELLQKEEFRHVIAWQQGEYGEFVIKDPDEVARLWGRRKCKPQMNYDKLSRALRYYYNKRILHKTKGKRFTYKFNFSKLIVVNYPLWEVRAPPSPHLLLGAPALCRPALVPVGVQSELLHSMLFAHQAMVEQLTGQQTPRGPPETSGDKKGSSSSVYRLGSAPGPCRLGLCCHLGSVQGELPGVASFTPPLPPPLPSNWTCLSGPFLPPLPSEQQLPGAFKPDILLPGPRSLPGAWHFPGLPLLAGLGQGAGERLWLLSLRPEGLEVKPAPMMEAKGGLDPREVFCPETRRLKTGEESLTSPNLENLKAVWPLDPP
In short: as §1

ETS2 = target: T3, ETS2 (Homo sapiens, UniProt P15036 1-469)
T3 sequence: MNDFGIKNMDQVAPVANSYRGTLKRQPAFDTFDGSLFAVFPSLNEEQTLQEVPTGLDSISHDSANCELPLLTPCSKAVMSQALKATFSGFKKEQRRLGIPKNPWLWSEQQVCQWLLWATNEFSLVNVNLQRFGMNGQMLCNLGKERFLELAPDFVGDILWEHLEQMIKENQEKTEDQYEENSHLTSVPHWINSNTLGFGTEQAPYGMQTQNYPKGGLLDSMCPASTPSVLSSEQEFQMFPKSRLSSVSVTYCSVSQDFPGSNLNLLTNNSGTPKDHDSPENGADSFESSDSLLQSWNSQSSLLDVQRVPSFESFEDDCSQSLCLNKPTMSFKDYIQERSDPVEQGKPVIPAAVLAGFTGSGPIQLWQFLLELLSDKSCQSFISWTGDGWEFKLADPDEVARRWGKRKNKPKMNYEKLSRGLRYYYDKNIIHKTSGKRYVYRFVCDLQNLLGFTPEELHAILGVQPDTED
In short: as §1

SPDEF = target: T4, SPDEF (Homo sapiens, UniProt O95238 1-335)
T4 sequence: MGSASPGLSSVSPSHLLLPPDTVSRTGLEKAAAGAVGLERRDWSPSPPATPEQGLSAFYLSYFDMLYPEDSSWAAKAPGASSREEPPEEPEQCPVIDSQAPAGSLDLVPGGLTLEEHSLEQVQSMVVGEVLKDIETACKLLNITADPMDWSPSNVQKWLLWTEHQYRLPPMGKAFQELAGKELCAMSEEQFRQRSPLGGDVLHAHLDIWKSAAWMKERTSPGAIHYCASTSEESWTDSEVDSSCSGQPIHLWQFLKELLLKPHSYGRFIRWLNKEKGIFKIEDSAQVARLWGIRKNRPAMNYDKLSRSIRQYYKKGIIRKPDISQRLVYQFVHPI
In short: as §1

ETV7 = target: T5, ETV7 (Homo sapiens, UniProt Q9Y603 1-341)
T5 sequence: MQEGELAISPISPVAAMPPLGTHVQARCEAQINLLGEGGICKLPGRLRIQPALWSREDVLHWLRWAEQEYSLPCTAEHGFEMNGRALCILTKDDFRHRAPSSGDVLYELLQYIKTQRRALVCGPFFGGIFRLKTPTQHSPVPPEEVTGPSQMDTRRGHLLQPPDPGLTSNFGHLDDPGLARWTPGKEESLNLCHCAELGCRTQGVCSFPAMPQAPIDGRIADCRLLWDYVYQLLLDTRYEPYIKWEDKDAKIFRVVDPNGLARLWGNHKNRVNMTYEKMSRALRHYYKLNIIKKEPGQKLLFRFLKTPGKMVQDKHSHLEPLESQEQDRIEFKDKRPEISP
In short: as §1

ELF5 = target: T6, ELF5 (Homo sapiens, UniProt Q9UKW6-2 1-255)
T6 sequence: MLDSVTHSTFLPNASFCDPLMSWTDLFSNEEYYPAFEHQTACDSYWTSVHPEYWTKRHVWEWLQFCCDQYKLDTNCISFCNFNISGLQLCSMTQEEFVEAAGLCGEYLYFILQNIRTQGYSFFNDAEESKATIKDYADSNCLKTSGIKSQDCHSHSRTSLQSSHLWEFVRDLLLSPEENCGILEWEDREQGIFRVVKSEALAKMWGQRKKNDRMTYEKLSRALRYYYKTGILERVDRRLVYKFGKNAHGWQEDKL
In short: as §1

ETV3 = target: T7, ETV3 (Homo sapiens, UniProt P41162-2 1-143)
T7 sequence: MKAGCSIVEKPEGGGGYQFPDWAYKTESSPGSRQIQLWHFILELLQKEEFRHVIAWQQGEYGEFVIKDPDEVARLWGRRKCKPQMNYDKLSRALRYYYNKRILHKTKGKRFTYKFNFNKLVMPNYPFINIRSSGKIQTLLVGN
In short: as §1

ETV6 = ETV6 (Homo sapiens, UniProt P41212 1-452)
In short: as §1

Chain of ETV6 (P41212 whole entry): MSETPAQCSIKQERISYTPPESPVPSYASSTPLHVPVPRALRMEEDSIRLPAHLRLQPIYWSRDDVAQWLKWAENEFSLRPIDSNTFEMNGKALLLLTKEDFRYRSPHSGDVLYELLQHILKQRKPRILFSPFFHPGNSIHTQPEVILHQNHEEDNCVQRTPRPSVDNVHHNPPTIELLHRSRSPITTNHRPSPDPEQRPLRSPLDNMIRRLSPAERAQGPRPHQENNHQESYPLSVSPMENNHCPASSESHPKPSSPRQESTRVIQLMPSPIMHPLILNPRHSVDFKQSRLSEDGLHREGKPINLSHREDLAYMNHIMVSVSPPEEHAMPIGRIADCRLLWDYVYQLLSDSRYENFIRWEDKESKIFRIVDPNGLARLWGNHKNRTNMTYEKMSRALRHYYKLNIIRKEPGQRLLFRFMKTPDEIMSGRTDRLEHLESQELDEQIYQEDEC

Row | Sequence | binding signal (ERF) | binding signal (ETV3L) | binding signal (ETS2) | binding signal (SPDEF) | binding signal (ETV7) | binding signal (ELF5) | binding signal (ETV3) | binding signal (ETV6)
1 | AAATAA | 1.38 fold enrichment (6-mer frequency, TF over GST control) | 1.26 fold enrichment (6-mer frequency, TF over GST control) | 1.39 fold enrichment (6-mer frequency, TF over GST control) | 1.25 fold enrichment (6-mer frequency, TF over GST control) | 1.32 fold enrichment (6-mer frequency, TF over GST control) | 1.34 fold enrichment (6-mer frequency, TF over GST control) | 1.31 fold enrichment (6-mer frequency, TF over GST control) | 1.5 fold enrichment (6-mer frequency, TF over GST control)
2 | ACCAAT | 1.32 fold enrichment (6-mer frequency, TF over GST control) | 1.28 fold enrichment (6-mer frequency, TF over GST control) | 1.39 fold enrichment (6-mer frequency, TF over GST control) | 1.24 fold enrichment (6-mer frequency, TF over GST control) | 1.29 fold enrichment (6-mer frequency, TF over GST control) | 1.23 fold enrichment (6-mer frequency, TF over GST control) | 1.29 fold enrichment (6-mer frequency, TF over GST control) | 1.34 fold enrichment (6-mer frequency, TF over GST control)
3 | AAATTT | 1.43 fold enrichment (6-mer frequency, TF over GST control) | 1.4 fold enrichment (6-mer frequency, TF over GST control) | 1.35 fold enrichment (6-mer frequency, TF over GST control) | 1.15 fold enrichment (6-mer frequency, TF over GST control) | 1.36 fold enrichment (6-mer frequency, TF over GST control) | 1.43 fold enrichment (6-mer frequency, TF over GST control) | 1.27 fold enrichment (6-mer frequency, TF over GST control) | 1.37 fold enrichment (6-mer frequency, TF over GST control)
4 | CACAAG | 1.13 fold enrichment (6-mer frequency, TF over GST control) | 1.16 fold enrichment (6-mer frequency, TF over GST control) | 1.22 fold enrichment (6-mer frequency, TF over GST control) | 1.07 fold enrichment (6-mer frequency, TF over GST control) | 1.05 fold enrichment (6-mer frequency, TF over GST control) | 1.11 fold enrichment (6-mer frequency, TF over GST control) | 1.16 fold enrichment (6-mer frequency, TF over GST control) | 1.14 fold enrichment (6-mer frequency, TF over GST control)
5 | CTCGAT | 1.37 fold enrichment (6-mer frequency, TF over GST control) | 1.44 fold enrichment (6-mer frequency, TF over GST control) | 1.36 fold enrichment (6-mer frequency, TF over GST control) | 1.22 fold enrichment (6-mer frequency, TF over GST control) | 1.31 fold enrichment (6-mer frequency, TF over GST control) | 1.22 fold enrichment (6-mer frequency, TF over GST control) | 1.36 fold enrichment (6-mer frequency, TF over GST control) | 1.3 fold enrichment (6-mer frequency, TF over GST control)
6 | GATGAC | 1.45 fold enrichment (6-mer frequency, TF over GST control) | 1.53 fold enrichment (6-mer frequency, TF over GST control) | 1.44 fold enrichment (6-mer frequency, TF over GST control) | 1.55 fold enrichment (6-mer frequency, TF over GST control) | 1.61 fold enrichment (6-mer frequency, TF over GST control) | 1.53 fold enrichment (6-mer frequency, TF over GST control) | 1.56 fold enrichment (6-mer frequency, TF over GST control) | 1.43 fold enrichment (6-mer frequency, TF over GST control)
7 | ATGCTC | 1.33 fold enrichment (6-mer frequency, TF over GST control) | 1.51 fold enrichment (6-mer frequency, TF over GST control) | 1.42 fold enrichment (6-mer frequency, TF over GST control) | 1.43 fold enrichment (6-mer frequency, TF over GST control) | 1.37 fold enrichment (6-mer frequency, TF over GST control) | 1.38 fold enrichment (6-mer frequency, TF over GST control) | 1.35 fold enrichment (6-mer frequency, TF over GST control) | 1.44 fold enrichment (6-mer frequency, TF over GST control)
8 | TACCAC | 1.21 fold enrichment (6-mer frequency, TF over GST control) | 1.26 fold enrichment (6-mer frequency, TF over GST control) | 1.27 fold enrichment (6-mer frequency, TF over GST control) | 1.16 fold enrichment (6-mer frequency, TF over GST control) | 1.15 fold enrichment (6-mer frequency, TF over GST control) | 1.29 fold enrichment (6-mer frequency, TF over GST control) | 1.2 fold enrichment (6-mer frequency, TF over GST control) | 1.21 fold enrichment (6-mer frequency, TF over GST control)
9 | TTTGCC | 1.31 fold enrichment (6-mer frequency, TF over GST control) | 1.2 fold enrichment (6-mer frequency, TF over GST control) | 1.32 fold enrichment (6-mer frequency, TF over GST control) | 1.21 fold enrichment (6-mer frequency, TF over GST control) | 1.26 fold enrichment (6-mer frequency, TF over GST control) | 1.2 fold enrichment (6-mer frequency, TF over GST control) | 1.32 fold enrichment (6-mer frequency, TF over GST control) | 1.11 fold enrichment (6-mer frequency, TF over GST control)
